Inconclusive results are not listed. Active and inactive are the calls of the source. How the source made its calls: active means hit-call score of the fitted dose curve at least 0.9, where 1 is the maximum; inconclusive means response in the unintended direction; inactive means score below 0.9.

This test is described as follows: TOX21_p53_BLA_p5_viability: Viability Assessment in the Tox21 HCT-116 p53 Agonism Beta-lactamase Assay, Phase 5 (AID 2283600). Put shortly: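 Decreased CellTiter-Glo luminescence denotes lost viability. Exposure: 16 h at 37C, 5% CO2, with compounds from DMSO stocks diluted 217-fold in wells of 4000 cells.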
Take `CN(C)CCC(O)(c1ccccc1)c1ccccc1Cl` (stereo not given): the outcome was inactive.
The entry for `C=CCCCCCC` is “inactive”; for `CC(C)(C)NSc1nc2ccccc2s1` it is “inactive”; for `C[C@@H](c1ncncc1F)[C@](O)(Cn1cncn1)c1ccc(F)cc1F` it is “inactive”.
With `O=C(Oc1ccccc1C(=O)O)c1ccccc1O` the entry was “inactive”; with `CC1(C)S[C@@H]2[C@H](NC(=O)[C@@H](NC(=O)N3CCNC3=O)c3ccccc3)C(=O)N2[C@H]1C(=O)O`, “inactive”; with `O=C(c1ccc(Cl)cc1)c1ccc(Cl)cc1`, “inactive”.
For the molecule `FC(F)(F)c1ccccc1-n1ccnc1`, the molecule was classed as inactive.
In the case of `NC(CO)C(=O)NNCc1ccc(O)c(O)c1O` (stereo not given), the result was inactive.
For the molecule `CN1CCN(c2cc3c(cc2F)c(=O)c(C(=O)O)cn3-c2ccc(F)cc2)CC1`, the call was inactive.
The entry for `CC(C)c1ccccc1C(C)C` is “inactive”; for `COc1cc(C(=O)N2CCCCCCC2)cc(OC)c1OC` it is “inactive”; for `Nc1cccc2c(=O)[nH][nH]c(=O)c12` it is “inactive”.
For `CCN1CCCC1CNC(=O)c1cc(S(N)(=O)=O)ccc1OC` (stereo not given), the molecule was called inactive.
With `CC(C)C(=O)OCC(C)(C)C(O)C(C)C` (stereo not given) the entry was “inactive”; with `CCCCCCOC(=O)c1cccnc1`, “inactive”; with `CCCCCCCC/C=C\CCCCCCCC(=O)OCCCC`, “inactive”.
With `CCN(CCO)CCCC(C)Nc1ccnc2cc(Cl)ccc12` (stereo not given) the entry was “inactive”; with `CC1(C)O[C@@H]2C[C@H]3[C@@H]4CCC5=CC(=O)CC[C@]5(C)[C@@]4(F)[C@@H](O)C[C@]3(C)[C@]2(C(=O)CCl)O1`, “inactive”.
With `N[C@@H](C(=O)N[C@@H]1C(=O)N2C(C(=O)O)=C(Cl)CC[C@H]12)c1ccccc1` the entry was “inactive”.

Source of the values: PubChem BioAssay (EPA / NIEHS).
